Bioassay records (PubChem BioAssay)
Shown are actives, neighbours in structure and some others; about 2.5% of the full set was active somewhere.
Luciferase inh: inhibitors of firefly luciferase; AID 411; Potency, µM (top dose mostly 57.1 µM), actives largely listed as inhibitors; purified firefly luciferase, luminescence, 8 min; 72,000 compounds, 2.2% hits; P08659; further: nearly all actives have a fitted effect of over 40% in size
Target sequence (P08659 whole entry, looked up): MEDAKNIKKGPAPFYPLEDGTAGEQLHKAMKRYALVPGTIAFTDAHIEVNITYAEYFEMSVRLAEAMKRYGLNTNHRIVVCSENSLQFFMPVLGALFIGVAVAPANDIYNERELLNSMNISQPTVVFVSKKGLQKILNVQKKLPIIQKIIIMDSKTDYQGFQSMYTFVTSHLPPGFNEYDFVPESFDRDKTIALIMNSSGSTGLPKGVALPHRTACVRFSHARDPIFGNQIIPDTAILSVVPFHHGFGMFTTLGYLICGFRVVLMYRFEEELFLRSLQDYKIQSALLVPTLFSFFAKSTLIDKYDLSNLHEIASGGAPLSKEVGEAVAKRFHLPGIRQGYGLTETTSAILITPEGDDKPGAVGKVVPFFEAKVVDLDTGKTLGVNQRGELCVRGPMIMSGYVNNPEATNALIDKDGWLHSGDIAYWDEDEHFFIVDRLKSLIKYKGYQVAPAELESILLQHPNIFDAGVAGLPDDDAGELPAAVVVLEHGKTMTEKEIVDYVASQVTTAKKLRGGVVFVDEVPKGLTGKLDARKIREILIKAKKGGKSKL
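Substrate buffer containing 10 uM ATP (pH 7.2 imidazole, Mg2+, KCl, detergent, BSA) is dispensed, compound pinned in, then luciferase/luciferin detector mix added. After 8 min at ambient temperature, light output is measured.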
p53ts 32C kill: p53ts cell cytotoxicity, permissive temperature; H1299-p53A138V at 32C, ATP luminescence viability, 24 h; Potency, µM (doses to about 46.1 µM), hits mostly cytotoxic; 130,000 compounds, 0.93% hits; AID 924; further: nearly all actives have a fitted effect of over 55% in size
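Cells: H1299 p53ts (A138V), 600/well, pre-incubated 16–30 h at 37C. Cpd up to 46 uM, 24 h, 32C. Readout: ATPlite luminescence, 20 min RT. Normalization: DMSO vs tamoxifen 100 uM. AC50 by Hill equation.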
p53ts 39C kill: kills p53ts cells at the nonpermissive temperature; 130,000 compounds, 1.5% hits; H1299-p53A138V viability at 39C, ATP luminescence, 24 h; Potency, µM (highest dose often 46.1 µM), usual class: cytotoxic; AID 902; further: nearly all actives have a fitted effect of over 55% in size
Hits are given with their value; . = inactive; ? = inconclusive; / = no result given; ! = not active in a repeat; [ ] = dose if it differs, or a comment. The call rests on the fitted dose curve; in most records, active means well fitted curve in the direction sought with a large enough effect; inconclusive means small, poorly fitted or top-dose-only effect, or another doubt; inactive means no such curve, though single readings can be large; an effect the other way counts as inactive or inconclusive.

SMILES	Luciferase inh	p53ts 32C kill	p53ts 39C kill
CO[C@H]1COC(=O)[C@H](C)NC(=O)C/C=C\[C@@H](C)[C@H](OC)COC(=O)C/C=C\[C@@H]1C	.[11.4 µM]	.[9.22 µM]	.[9.22 µM]
COc1ccc(-c2coc3ccc(O[C@@H]4O[C@@H](COC(C)=O)[C@@H](OC(C)=O)[C@@H](OC(C)=O)[C@H]4OC(C)=O)cc3c2=O)cc1	.[11.4 µM]	/	/
CC(O)COC(C)(C)C (stereo not drawn)	/	.[1.84 µM]	.
OC(CNCc1ccco1)COc1ccccc1 (stereo not drawn)	.	.	.
Cc1ccccc1CNc1ncnc2c1ncn2[C@@H]1O[C@@H](CO)[C@H](O)[C@@H]1O	.	.	.
Cc1ccc(C(=O)Nc2ccc(Cl)cn2)cc1	6.3µM	7.9µM	?
CO[C@H]1COC(=O)[C@@H](CCSC)NC(=O)C/C=C\[C@@H](C)[C@H](OC)COC(=O)[C@@H](OCc2ccccc2)/C=C\[C@@H]1C	.[11.4 µM]	.[9.22 µM]	.[9.22 µM]
Cc1cc(C)c2c(N)c(C(=O)NCc3ccco3)sc2n1	.	.	.
Cc1c(C(=O)N2CCc3ccccc3C2)sc2nc(-c3ccccc3)cn12	.	.	.
COc1ccc(NC(=O)N2CCCc3ccccc32)cc1	.	.	.
O=S(=O)(c1ccccc1)N1CCC2(CCCN(Cc3cc(C(F)(F)F)cc(C(F)(F)F)c3)C2)CC1	.[11.4 µM]	.	.
CCc1cccc(NC(=O)Cn2c(=O)n(CCC(=O)NCc3ccccc3Cl)c(=O)c3sccc32)c1	/	?	13µM
CCOC(=O)CCNC(=O)N1CCN(S(=O)(=O)c2ccc3c(ccn3C)c2)CC1	/	.	.
Cc1cc(C(=O)CSc2nc3ccccc3[nH]2)c(C)n1C	16µM	.	.
CCc1cccc(C)c1NC(=O)Cn1nc(C)n2cccc2c1=O	/	.	13µM
O=C(Nc1ccc2c(c1)OCO2)Nc1cnccn1	.	.	.
Cc1ccc(NC(=O)c2cc(C)n(-c3ccccc3)c2C)cc1	/	/	7.08µM
O=S(=O)(NCCNC/C=C\c1ccc(Br)cc1)c1cccc2cnccc12	.	?	15.8µM
COc1ccc(-c2csc3nc(C)n(-n4cccc4)c(=O)c23)cc1OC	.	.	.
CC(=O)OC[C@H]1O[C@@H](O/N=C(\C)CCN2CCCCc3nc(C)c(C)cc32)[C@H](OC(C)=O)[C@@H](OC(C)=O)[C@H]1OC(C)=O	.[11.4 µM]	.[9.22 µM]	.[9.22 µM]
O=C(Nc1cccc(NC(=O)c2ccco2)c1)c1ccc2c(c1)OCO2	.	.	.
COc1cccc(C(=O)N2c3ncnn3C3(CCCCC3)[C@@H]3CCCC[C@@H]32)c1	/	.	.
O=C(COC(=O)c1ccco1)Nc1ccc2c(c1)OCCO2	10µM	.	.
COc1ccc(OC)c(S(=O)(=O)NCCc2sc(C)nc2C)c1	/	.	.
O=C(Nc1ccc(Br)cc1)c1ccc(F)c(S(=O)(=O)NC2CCCCCC2)c1	/	?	13µM
SMILES	Luciferase inh	p53ts 32C kill	p53ts 39C kill
COc1ccc(Cn2c(-c3ccc(OC)cc3)nc3ccccc32)cc1	/	.	.
Cc1cccc2c1-c1sc(C(=O)NCc3ccccc3Cl)cc1CO2	/	.	.
CCCCc1nn2c(=O)cc(COC(=O)c3ccco3)nc2s1	/	.	.
CC(C)(C)c1ccc(Cn2nnc3c(=O)[nH]c(C4CCN(C(=O)Cc5cccs5)CC4)nc32)cc1	.	?	15.8µM
COc1cc(C(=O)Nc2ccc(OCc3cc(=O)n4cccc(C)c4n3)cc2)cc(OC)c1OC	/	?	32µM
Cc1ccc(Cn2c(SCC(=O)NCc3ccccc3)nc3ccsc3c2=O)cc1	/	.	15.8µM
O=c1c(-c2ccc(O)cc2)coc2cc(O)cc(O)c12	.	10µM!	?
COC(=O)Cc1c(C)nc2nc(-c3cccnc3)[nH]n2c1=O	.	.	.
CCc1ccc2oc(-c3cc(N=Cc4cccc(OC)c4O)ccc3O)nc2c1	1.3µM	10µM	10µM
Cc1ccc2c(c1)C(=O)[C@@]1(O)CCN(c3ccccc3)C1=N2	13µM	.	.
Cc1cc(C)c(S(=O)(=O)Nc2ccc(-c3ccc(N4CCCCC4)nn3)cc2)c(C)c1	/	?	7.94µM
Cc1cc(C)nc(Nc2nc3ccccc3[nH]2)n1	.	.	.
COc1ccc(-c2nc3cc(NC(=O)c4cc5ccccc5o4)ccc3o2)cc1	/	.	.
Cc1ccc(Nc2c(-c3ccc(N4CCOCC4)cc3)nc3c(C)cccn23)cc1	/	.	.
O=C(CCS(=O)(=O)c1nc(-c2cccs2)cc(C(F)(F)F)n1)Nc1cc(Br)ccc1O	/	?	7.94µM
NC(=O)c1ncn([C@@H]2O[C@@H](CO)[C@@H](O)[C@H]2O)n1	.	/	/
Cc1nc2c(C(=O)NC(C)c3ccccc3)cnn2c(C)c1Cc1ccccc1 (stereo not drawn)	/	?	20µM
CCOc1ccc(S(=O)(=O)Nc2ccc(O)c(Sc3ncn[nH]3)c2)cc1	/	.	.
NC(=O)c1ccccc1NS(=O)(=O)c1cccs1	.	.	.
Cc1ccc(-n2ncc3c(N4CCCCCC4)ncnc32)cc1C	/	10µM	?
O=S(=O)(c1cccc2c(Cl)cccc12)N1CCCNCC1	.	.	15.8µM
COc1ccc(-c2coc3cc(OC4OC(CO)C(O)C(O)C4O)cc(O)c3c2=O)cc1 (stereo not drawn)	/	.	.
CC(C(=O)Nc1cc(C(F)(F)F)ccc1Cl)n1nnc2sc3c(c2c1=O)CCCC3 (stereo not drawn)	/	.	.
O=C(Nc1ccon1)c1cc2c(s1)CCCC2	.	.	.
Cn1c(CN2CCCCC2)nc2cc(NC(=O)c3cccc(Br)c3)ccc21	/	.	.
SMILES	Luciferase inh	p53ts 32C kill	p53ts 39C kill
Cc1cccc(C2C=C(c3ccc(F)cc3)Nc3nc4ccccc4n32)c1 (stereo not drawn)	/	20µM	10µM
O=C(Oc1oc(-c2ccco2)nc1C=Nc1ccccc1)c1ccco1	.	/	/
O=C(NCc1ccc(N2CCCC2=O)cc1)Nc1ccccc1	.	.	.
O=C(/C=C/c1ccc(O)c(O)c1)OCCc1ccccc1	/	.	.
CSc1n[nH]c(NCc2ccc(Cl)cc2)n1	/	.	.
Cn1c(CN2CCCC2)nc2cc(NC(=O)c3ccco3)ccc21	.	.	.
Cc1cccc(-n2ncc3c(N4CCCC(C)C4)ncnc32)c1 (stereo not drawn)	/	4µM	2.5µM
COc1ccc(Cl)cc1S(=O)(=O)Nc1cccc(-c2ccc(N3CCCC3)nn2)c1	/	.	.
Cc1ccc(Nc2n[nH]c(C)c2[N+](=O)[O-])cc1C	/	.	.
Cc1ccc(NC(=O)CSc2nnc(NC(=O)NC3CCCCC3)s2)cc1	/	.	?
Cc1cccc(Cc2nnc(NC(=O)c3cccc(S(=O)(=O)N4CCOCC4)c3)s2)c1	/	.	.
CCCC(c1nnnn1Cc1cccs1)N1CCN(C2CCCC2)CC1 (stereo not drawn)	.	.	.
Cc1ccc(C)c(NC(=O)CSc2nnc(-c3cc4occc4n3C)n2-c2ccccc2C)c1	/	.	/
COc1ccc(C(=O)NC(=O)Nc2cc(C)ccn2)cc1	0.5µM	1.3µM	1.3µM
CCOc1ccc(NC(=O)CSc2nnc(-c3ccncc3)n2CC2CCCO2)cc1 (stereo not drawn)	.	.	.
Cc1ccc(C)c(N2CCN(CCCNC(=O)c3ccc4nc(CCc5ccccc5)oc4c3)CC2)c1	/	.	25µM
Cc1cccc(CNc2cc(-c3ccc(N(C)C)cc3)ncn2)c1	.[2.29 µM]	.	.
COc1ccccc1CNC(=O)CCC1N=C2c3ccccc3N=C(SCC(=O)NCCc3ccc(OC)c(OC)c3)N2C1=O (stereo not drawn)	/	.	.
COc1ccc(C(=O)Nc2c(F)c(F)c(F)c(F)c2F)c(OC)c1	.	.	.
CCOC(=O)c1cccc(NC(=O)NC2COc3ccccc3C2)c1 (stereo not drawn)	/	.	.
COC(=O)C/C=C\[C@@H](C)[C@@H](/C=N\O[C@@H](C)CN1CCCc2nc(C)c(C)cc21)OC	.[11.4 µM]	.[9.22 µM]	.[9.22 µM]
O=c1cc(-c2ccccc2)[nH]c2nc3ccccc3n12	2.51µM	2µM	2µM
